Measured values reported in PubChem BioAssay (NCI).
Compounds without any hit were thinned out: in the full panel of roughly 83,000, 20% have a hit.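 96-well plates, one dose, 48 hours. Percent growth reported; active if below 10.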 Calls of active or inactive are those of the source.

Tests used:
Experiment in all cases: NCI-60 one-dose screen, 48 h (100 = growth as untreated, 0 = no growth, -100 = all killed)
Details in all cases: 10 µM unless noted
HCT-15 colon = tested on: HCT-15 colon
HT29 colon = tested on: HT29 colon
SNB-19 CNS = tested on: SNB-19 CNS
U251 CNS = tested on: U251 CNS
PC-3 prostate = tested on: PC-3 prostate
SK-MEL-5 melanoma = tested on: SK-MEL-5 melanoma
UACC-62 melanoma = tested on: UACC-62 melanoma
LOX IMVI melanoma = tested on: LOX IMVI melanoma
SK-MEL-28 melanoma = tested on: SK-MEL-28 melanoma
SNB-75 CNS = tested on: SNB-75 CNS

Measured: growth

CC[C@@H](C)OC(=O)c1nn(C(C)=O)c2ccccc12
inactive: HCT-15 colon 89.9% | HT29 colon 107% | SNB-19 CNS 100% | U251 CNS 99.4% | PC-3 prostate 103% | SK-MEL-5 melanoma 94.1% | UACC-62 melanoma 99.2% | LOX IMVI melanoma 95.6% | SK-MEL-28 melanoma 114%

CCCCCCCCCCNC(=O)CCl
inactive: HCT-15 colon 72.4% | HT29 colon 84.2% | SNB-75 CNS 45.5% | U251 CNS 69.8% | PC-3 prostate 66.1% | SK-MEL-5 melanoma 72.9% | UACC-62 melanoma 73.8% | LOX IMVI melanoma 50.9% | SK-MEL-28 melanoma 105%

CNCCCn1c2c(c3ccc([N+](=O)[O-])cc3c1=O)C(=O)c1cc(OC)cnc1-2
active: HCT-15 colon -27.5% | HT29 colon -19.2% | SNB-19 CNS 2.67% | U251 CNS -61.1% | PC-3 prostate 2.02% | SK-MEL-5 melanoma -98.8% | UACC-62 melanoma -77.1% | LOX IMVI melanoma -89% | SK-MEL-28 melanoma -67%

CC(C)(C)n1cc(-c2ccnc(NCCCNS(=O)(=O)c3cccc4ccccc34)c2)c(-c2cccc(O)c2)n1
active: HCT-15 colon -19.5% | HT29 colon -20.2% | SK-MEL-5 melanoma -20% | LOX IMVI melanoma -45.1% | SK-MEL-28 melanoma -37.2%
inactive: SNB-19 CNS 56% | U251 CNS 27% | PC-3 prostate 21.1% | UACC-62 melanoma 51.2%

CCOC(=O)c1cnc2ccc(OC)cc2c1Nc1cccc(S(=O)(=O)NC)c1
inactive: HCT-15 colon 82.3% | HT29 colon 112% | SNB-19 CNS 89% | U251 CNS 71.6% | PC-3 prostate 95.3% | SK-MEL-5 melanoma 100% | UACC-62 melanoma 103% | LOX IMVI melanoma 99.1% | SK-MEL-28 melanoma 85.9%

CN1CCN(Cc2ccc(NC(=O)c3cncc(C#Cc4c(N)ncc5ccc(C#N)cc45)c3)cc2C(F)(F)F)CC1
active: HCT-15 colon -81.8% | HT29 colon -75.7% | SNB-19 CNS -79.1% | U251 CNS -69.4% | PC-3 prostate -52.1% | SK-MEL-5 melanoma -35.5% | UACC-62 melanoma -68.5% | LOX IMVI melanoma -79.8% | SK-MEL-28 melanoma -78.7%

CC1=C(C)C(=O)OC([C@](C)(O)[C@]2(O)CC[C@@]3(O)[C@@H]4C[C@H]5O[C@]56CC=CC(=O)[C@]6(C)[C@H]4CC[C@]23COC(=O)c2ccc(C)o2)C1 (some centres not stated)
active: HCT-15 colon -86.2% | HT29 colon -73.6% | SNB-19 CNS -85% | U251 CNS -85.2% | PC-3 prostate -35% | SK-MEL-5 melanoma -80.6% | UACC-62 melanoma -83.3% | LOX IMVI melanoma -95% | SK-MEL-28 melanoma -86.1%

O=C1O[C@H]([C@H](O)CO)C(O)=C1O
inactive: HCT-15 colon 103% | HT29 colon 105% | SNB-19 CNS 95.8% | U251 CNS 101% | PC-3 prostate 96% | SK-MEL-5 melanoma 104% | UACC-62 melanoma 98.1% | LOX IMVI melanoma 94.8% | SK-MEL-28 melanoma 117%

Brc1cccc(-c2nc(-c3ccc4c(c3)OCCO4)co2)c1
inactive: HCT-15 colon 34.5% [25 µM] | HT29 colon 17.1% [25 µM] | SNB-19 CNS 63.1% [25 µM] | U251 CNS 43.3% [25 µM] | PC-3 prostate 74% [25 µM] | SK-MEL-5 melanoma 57.6% [25 µM] | UACC-62 melanoma 44.6% [25 µM] | LOX IMVI melanoma 45.4% [25 µM] | SK-MEL-28 melanoma 72.9% [25 µM]

CC1=CC(=O)CC(C)(C)[C@@]1(O)/C=C/[C@@H](C)O
inactive: HCT-15 colon 89.4% | HT29 colon 112% | SNB-19 CNS 97.7% | U251 CNS 90.8% | PC-3 prostate 101% | SK-MEL-5 melanoma 97.4% | UACC-62 melanoma 99.7% | LOX IMVI melanoma 93.7% | SK-MEL-28 melanoma 108%

COc1ccccc1/C=C(/C(=O)c1ccccc1)c1ccccc1
inactive: HCT-15 colon 93.4% | HT29 colon 110% | SNB-19 CNS 90.8% | U251 CNS 96.4% | PC-3 prostate 92.2% | SK-MEL-5 melanoma 99.1% | UACC-62 melanoma 82.4% | LOX IMVI melanoma 87.8% | SK-MEL-28 melanoma 108%

S=c1[nH]nc(CSc2ncnc3c2c(-c2ccccc2)cn3-c2ccc(Cl)cc2)o1
inactive: HCT-15 colon 117% | HT29 colon 107% | SNB-19 CNS 94.6% | U251 CNS 93.8% | PC-3 prostate 88.1% | SK-MEL-5 melanoma 104% | UACC-62 melanoma 89.1% | LOX IMVI melanoma 90.2% | SK-MEL-28 melanoma 115%

COc1ccc(-c2nn(-c3ccccc3)cc2/C=C/C(=O)OCc2cn(-c3ccc(F)c(Cl)c3)nn2)cc1
inactive: HCT-15 colon 88.5% | HT29 colon 103% | SNB-19 CNS 85% | U251 CNS 101% | PC-3 prostate 60.5% | SK-MEL-5 melanoma 83.3% | UACC-62 melanoma 80% | LOX IMVI melanoma 78.9% | SK-MEL-28 melanoma 115%

CS(=O)(CCCCN=C=S)=NC(=O)c1c(F)c(F)c(F)c(F)c1F (configuration not stated)
inactive: HCT-15 colon 59.4% | HT29 colon 90.2% | SNB-19 CNS 90.4% | U251 CNS 89.6% | PC-3 prostate 88.6% | SK-MEL-5 melanoma 98.7% | UACC-62 melanoma 88.7% | LOX IMVI melanoma 60.6% | SK-MEL-28 melanoma 97.6%

COc1cccc(-c2nc3sccn3c2-c2ccnc(NCCCNS(=O)(=O)c3ccc(Cl)cc3)c2)c1
active: SK-MEL-5 melanoma 1.31% | UACC-62 melanoma 6.77%
inactive: HCT-15 colon 37.8% | HT29 colon 42.6% | SNB-19 CNS 69.4% | U251 CNS 63.5% | PC-3 prostate 26.2% | LOX IMVI melanoma 39.2% | SK-MEL-28 melanoma 69.6%

NS(=O)(=O)c1ccc(-n2ncc3c(=O)[nH]c(CN4CCN(c5cc6c(cc5F)c(=O)c(C(=O)O)cn6C5CC5)CC4)nc32)cc1
inactive: HCT-15 colon 89.7% | HT29 colon 101% | SNB-19 CNS 94.9% | U251 CNS 102% | PC-3 prostate 82.5% | SK-MEL-5 melanoma 96.7% | UACC-62 melanoma 74% | LOX IMVI melanoma 97.2% | SK-MEL-28 melanoma 93.5%

O=C(CO[N+](=O)[O-])Nc1ccc(C(=O)/C=C/c2ccc(Cl)cc2)cc1
inactive: HCT-15 colon 58.9% | SNB-19 CNS 87.9% | U251 CNS 14.9% | PC-3 prostate 27.6% | SK-MEL-5 melanoma 54.5% | UACC-62 melanoma 49.2% | SK-MEL-28 melanoma 86.8%
active: HT29 colon -23.4% | LOX IMVI melanoma -60.9%

Cc1ccc(-c2nc(/C=N/Nc3cc(C)nc4ccc(Cl)cc34)c(C)o2)cc1
active: HCT-15 colon -67.5% | HT29 colon -77.9% | SNB-19 CNS -44.7% | U251 CNS -94.8% | LOX IMVI melanoma -80.3% | SK-MEL-28 melanoma -68.8%
inactive: PC-3 prostate 33.7% | SK-MEL-5 melanoma 49.6% | UACC-62 melanoma 31.7%

O=[N+]([O-])c1cccc(-c2nc3sccn3c2-c2ccnc(NCCCNS(=O)(=O)c3cccc(F)c3)n2)c1
inactive: HT29 colon 21.3% | SNB-19 CNS 41.2% | U251 CNS 39.8%
active: HCT-15 colon 2.21% | PC-3 prostate -14% | SK-MEL-5 melanoma -71.2% | UACC-62 melanoma -37.8% | LOX IMVI melanoma -17.6% | SK-MEL-28 melanoma -4.71%

CCCCCCCCCC(=O)Oc1ccc(/C(=C(/C)Cc2cccc(OC)c2)c2ccc(OCCN(C)C)cc2)cc1
inactive: HCT-15 colon 105% | HT29 colon 109% | SNB-19 CNS 109% | U251 CNS 110% | PC-3 prostate 110% | SK-MEL-5 melanoma 107% | UACC-62 melanoma 97.8% | LOX IMVI melanoma 102% | SK-MEL-28 melanoma 114%

CCN(CC)CC#CCOC(=O)[C@]1(C)CCC[C@@]2(C)[C@H]1CC(C=O)=C1C=C(C(C)C)CC[C@@H]12
inactive: HCT-15 colon 40.9% | SNB-19 CNS 77.1% | U251 CNS 57.2% | PC-3 prostate 45.4% | SK-MEL-5 melanoma 42.8% | UACC-62 melanoma 68.9% | LOX IMVI melanoma 73.2% | SK-MEL-28 melanoma 87.4%
active: HT29 colon 9.02%

CSc1nc(NCCCNc2ccnc3cc(Cl)ccc23)cc(-c2ccccc2)n1
inactive: HCT-15 colon 46.2% | SNB-19 CNS 91.9% | U251 CNS 53.3% | PC-3 prostate 59.9% | SK-MEL-5 melanoma 52.6% | UACC-62 melanoma 91% | LOX IMVI melanoma 31.2%
active: HT29 colon 9.09% | SK-MEL-28 melanoma -52.2%

CCCCCCCCCCCCNC(=O)[C@H]1CSC(c2ccc(OC)c(F)c2)N1 (some centres not stated)
active: HCT-15 colon -82.3% | HT29 colon -83.1% | SNB-19 CNS -92.6% | U251 CNS -93.4% | PC-3 prostate -93.8% | SK-MEL-5 melanoma -98.1% | UACC-62 melanoma -95% | LOX IMVI melanoma -89.6% | SK-MEL-28 melanoma -92.6%

Cc1ccc(-c2nc(/C=N/Nc3cc(C)nc4ccc(Br)cc34)c(C)o2)cc1
active: HCT-15 colon -83.7% | HT29 colon -70% | SNB-19 CNS -48.9% | U251 CNS -76.4% | PC-3 prostate 5.84% | LOX IMVI melanoma -88.5% | SK-MEL-28 melanoma -13.5%
inactive: SK-MEL-5 melanoma 63.8% | UACC-62 melanoma 86.4%

CC[C@H](Nc1ncnc(N)c1C(N)=O)c1nc2cccc(NCc3ccc(C(=O)NO)cc3)c2c(=O)n1-c1ccccc1
inactive: HCT-15 colon 105% | HT29 colon 88.7% | SNB-19 CNS 68.2% | U251 CNS 52.9% | PC-3 prostate 92.1% | SK-MEL-5 melanoma 87.9% | UACC-62 melanoma 63.3% | LOX IMVI melanoma 103% | SK-MEL-28 melanoma 69.2%

COc1ccc(S(=O)(=O)NCCNc2nccc(-c3c(-c4cccc(N)c4)nc4sccn34)n2)cc1
inactive: HCT-15 colon 101% | HT29 colon 93.5% | SNB-19 CNS 108% | U251 CNS 104% | PC-3 prostate 83.6% | SK-MEL-5 melanoma 98% | UACC-62 melanoma 100% | LOX IMVI melanoma 98.4% | SK-MEL-28 melanoma 117%

O=C(Nc1nc(-c2ccccc2)cc(-c2ccc(Cl)cc2)n1)c1ccncc1
inactive: HCT-15 colon 104% | HT29 colon 96.8% | SNB-19 CNS 90.3% | U251 CNS 93% | PC-3 prostate 91.4% | SK-MEL-5 melanoma 102% | UACC-62 melanoma 86.9% | LOX IMVI melanoma 91.7% | SK-MEL-28 melanoma 115%

O=C1/C(=C/c2ccc(F)cc2)CN(C(=O)CCN2CCC(=NO)CC2)C/C1=C\c1ccc(F)cc1
active: HCT-15 colon -58% | HT29 colon -76.2% | SNB-19 CNS -37.9% | U251 CNS -65.1% | PC-3 prostate -23.9% | SK-MEL-5 melanoma -89.6% | UACC-62 melanoma -67.2% | LOX IMVI melanoma -89.6% | SK-MEL-28 melanoma -59.1%
